Source: PubChem
A selection: hits, their analogues and other compounds. The true share with any hit is near 3.5%.
Pf apPOL block = Pf-apPOL DNA polymerase inhibition; hit rate 0.25% among 210,000; Recombinant Pf-apPOL, molecular beacon fluorescence, 1.5 h; AID 1794808; inhibition, % at 10 µM
mHTT-CaM PPI inh = disrupts binding of mutant huntingtin to calmodulin. inhibition, % at 15 µM. P42858. AlphaScreen His-mHTT/GST-CaM binding, luminescence. AID 1671202. hit rate 3.6% among 190,000
Numbers stand for hits; . = inactive; / = not tested or not shown; ! = repeats disagree. Rule as the data show it: active = inhibition above about 50%; inactive = the rest.

SMILES | Pf apPOL block | mHTT-CaM PPI inh
O=C(CC1CCCCC1)N1CCN(c2nnc3c(Cl)cccn23)CC1 | . | 60
CCCN1CCCc2cc(CCNC(=O)C(=O)Nc3cccc(SC)c3)ccc21 | . | 65
O=C(NCc1ccccn1)c1ccccc1N(Cc1ccccc1)S(=O)(=O)c1ccccc1 | . | .
CSc1nnc(-c2nn(C)c3c2CN(C(=O)C(C)(C)C)CC3)n1C | . | .
COc1ccc(C(CC(=O)N2CCN(c3ccccc3)CC2)c2c(OC)cc(OC)c3ccc(=O)oc23)cc1 (stereo not drawn) | . | 55.8
COc1ccc(Cl)cc1S(=O)(=O)NCCC1CCN(C(=O)c2ccccc2)CC1 | . | 76.7
Cc1noc(C)c1S(=O)(=O)N1CCC(n2c(-c3ccc(F)cc3)nc3cccnc32)C1 (stereo not drawn) | . | .
Cc1cc(I)c(O)c(C=Nc2cc(C)ccc2O)c1 | . | .
O=C(Nc1cccc(Br)c1)O[C@@H]1C[C@H]2C[C@@H]1[C@H]1CCCCN1C2 | . | .
O=C(Nc1c2c(nn1-c1ccc(Oc3ccccc3)cc1)CSC2)C1CC1 | . | 56.0
COc1ccccc1NC(=O)c1ccc2c(c1)-c1ccccc1C2=O | . | .
O=C(Cc1csc(SCc2ccc(Cl)cc2)n1)NCc1ccco1 | . | .
Brc1cccc(OCCCCN2CCOCC2)c1 | . | .
O=C(Nc1ccc(Nc2cc(-n3cccn3)ncn2)cc1)c1ccco1 | . | 100.1
O=C(Nc1nc2c(s1)CN(S(=O)(=O)C=Cc1ccccc1)CC2)c1cnccn1 | . | 71
CC(=O)Nc1ccc(C(=O)NCc2cccc(F)c2)c(N2CCOCC2)c1 | . | .
COc1ccc(C2CCCN2C(=O)Cc2ccc(Cl)cc2)cc1 (stereo not drawn) | . | .
O=C(Nc1nc(-c2ccccn2)cs1)c1ccc(Br)s1 | . | 100
COc1ccc(-c2cc3c(c4c2ccn4C)C2CCC3C2)cc1F (stereo not drawn) | . | .
Cc1ccc([N+](=O)[O-])c2c3c([nH]c12)C(=NCCO)CCC3 | . | .
Cc1nn(-c2ccccc2)nc1C(=O)Nc1cc(Cl)cc(Cl)c1 | . | /
Cc1nc2ccccn2c1-c1csc(N)n1 | / | .
O=C1CC(c2ccccc2)CC2=C1C(c1ccccc1C(F)(F)F)Nc1ccccc1N2 (stereo not drawn) | . | .
COc1c(Br)cc(Br)cc1/C=C1/C(=O)N(c2ccccc2)N=C1C | . | 69
CC(=O)N1CCc2sc(C(=O)N3CCN(c4ccccc4F)CC3)cc2C1 | . | .
SMILES | Pf apPOL block | mHTT-CaM PPI inh
CCOC(=O)c1c(-c2ccccc2)oc2c1cc(OC(=O)c1ccccc1OC)c1ccccc12 | . | .
Cc1ccc(SC[C@H](c2ccccc2)N2CCN(CCc3ccccc3)CCC2=O)cc1 | . | 100
COc1cccc2c1OC(c1cccc(F)c1)N1N=C(c3ccco3)CC21 (stereo not drawn) | . | .
Clc1ccc(-c2csc(=Nc3ccccc3)n2CCCN2CCOCC2)cc1 | . | 98.0
COc1ccc(CNC2CCN(c3ccc(C(=O)Nc4ccc(F)cc4)cn3)C2)cc1 (stereo not drawn) | . | .
O=C(c1ccccc1OCC1CCN(C(=O)C2CC2)CC1)N1CCOCC1 | . | .
CCC(=O)Nc1cccc(-c2noc(C3CCCN(C(=O)c4cccc(OC)c4)C3)n2)c1 (stereo not drawn) | . | .
CC1CCCCN1C(=O)Cc1cccs1 (stereo not drawn) | . | .
CCCn1c(C(=O)NCc2ccccn2)cc2sc(Br)cc21 | . | 72
CC1(C)CC(=O)C2=C(C1)NC1=C(C(=O)c3ccccc31)C2c1cc([N+](=O)[O-])ccc1O (stereo not drawn) | . | 63.0
COc1ccc(C(=O)Nc2cccc(C)n2)c(OC)c1OC | . | .
Cc1ccc(-c2noc(-c3c(O)c4ccc(F)cc4[nH]c3=O)n2)c(C)c1 | . | .
CCCNc1nc(C)nc2c1c(C)nn2-c1ccc(C)cc1 | . | .
O=C(Nc1cccc(NC(=O)c2ccncc2)c1)c1ccncc1 | 99.3 | .
C=CCNc1nc(-c2c(C)nc3ccccn23)cs1 | . | .
NC(=O)c1nn2c(C(F)(F)F)cc(-c3ccc(Cl)cc3)nc2c1Cl | . | .
CCc1cccc(NC(=O)N2CCC(c3nc(C(=O)N(C)C)c(C)o3)CC2)c1 | . | .
O=C(Nc1ccccc1[N+](=O)[O-])C1C2CC/C=C/CC/C=C/CCC21 (stereo not drawn) | . | .
COc1cc(C=O)cc(Br)c1OC | . | .
O=c1c(-c2ccccc2)c(C(F)(F)F)oc2c3c(ccc12)OCN(CC1CCCO1)C3 (stereo not drawn) | . | .
CC(C)N1CCN(C(=O)c2csc(N3CCN(c4ccc(F)cc4)CC3)n2)CC1 | . | .
Cc1ccc(C)c(N2CCN(C(=O)c3ccc4c(c3)N(C)C(=O)C3CCCCN43)CC2)c1 (stereo not drawn) | . | 94
O=c1[nH]c(-c2ccc([N+](=O)[O-])cc2)nc2ccccc12 | . | .
CCc1c(O)nc(SCC(=O)Nc2cccc(OC)c2)n(-c2ccccc2)c1=O | . | .
CC(C)c1cc(C(=O)Nc2cc(F)cc(F)c2)nc2ccnn12 | . | .
SMILES | Pf apPOL block | mHTT-CaM PPI inh
O=C(Cc1csc(NC(=O)c2cnccn2)n1)NCCOc1ccc(F)cc1 | . | .
CCN(CC)c1ccc(C2Nc3ccc4ncccc4c3C3=C2C(=O)CC(C)(C)C3)cc1 (stereo not drawn) | . | 62
CC(=NNC(=S)NC(C)(C)C)c1ccc(Oc2c(Cl)cncc2Cl)cc1 | . | /
O=C1S/C(=C\c2ccc(O)c([N+](=O)[O-])c2)C(=O)N1c1ccccc1 | . | .
O=C1N(CN2CCOCC2)c2ccccc2C12OCCCO2 | . | .
O=C(Nc1ccc(F)c(Cl)c1)c1cc(S(=O)(=O)NCc2ccccc2Cl)ccc1F | . | .
CC1(c2ccccc2)CC(C)(C)N2C(=O)C(=O)c3cccc1c32 (stereo not drawn) | . | 80.0
COc1ccc2c(c1)CN(c1ccc(C)cc1)CO2 | . | 53
COCCN1C(=O)C(=O)C(=C(O)c2ccc(OC)cc2)C1c1cc(OC)c(OC)c(OC)c1 (stereo not drawn) | . | .
COc1ccc(NC(=O)c2cc3c(n2C)CCN(Cc2ccc(F)cc2)C3)cc1 | . | 99.4
CCOc1ccccc1CNC(=O)c1ccc2[nH]c3c(c2c1)CN(C(C)=O)CC3 | . | 74
O=C1OCCN1C(=O)[C@H]1[C@H](c2ccc([N+](=O)[O-])cc2)C(c2cccc(Cl)c2)=NN1c1ccc(Br)cc1 | . | .
CCOc1ccc(C(=O)Nc2ccc(NC(=O)c3ccco3)c(OC)c2)cc1[N+](=O)[O-] | . | .
Cc1ccc(C)c(-c2csc(=Nc3ccccc3)n2CCCO)c1 | . | 100.0
O=C(NCc1cccnc1)[C@@H]1CC=C[C@@H]2CCN(Cc3ccc(Cl)c(Cl)c3)C(=O)[C@@H]21 | . | 59
COc1cccc(CN=Cc2[nH]c3ccc(Br)c(Cl)c3c2O)c1OC | . | .
COc1ccc(C=C2Oc3c(ccc4c3CN(c3ccc5c(c3)OCCO5)CO4)C2=O)cc1OC | . | .
COc1cccc(C2N(c3ccc(Cl)c(Cl)c3)C(=O)C3CCCN32)c1OC (stereo not drawn) | . | 100.1
CCc1nc2c(c(=O)n1CC(N)=O)CN(Cc1ccccc1)CC2 | . | .
O=C(CSc1ccc(-c2ccc(Br)cc2)nn1)N1CCCC1 | . | .
Cc1cc(NC(=O)Cc2csc(NC(=O)c3ncccn3)n2)no1 | . | 99.9
CCCN1CCC(=O)N([C@H](CSc2ccc(C)cc2)c2ccccc2)CC1 | . | .
CC(/C=C1\SC(=Nc2ccccc2)NC1=O)=C\c1ccccc1 | . | .
COc1ccc(C(=O)C=Cc2cc(OC)ccc2OC)cc1 | . | .
COC(=O)c1cccc(NC(=O)N2CCC(c3nc(C(=O)N(C)C)c(C)o3)CC2)c1 | . | .
Cc1ccc(C2CC(c3ccc(Br)cc3)n3ncnc3N2)cc1 (stereo not drawn) | . | 53.0
CC(C)Cn1c(C2CCN(C(=O)c3ccsc3)C2)nc2ccncc21 (stereo not drawn) | . | .
CCCC1N=C(c2cccc(OC)c2)CC(c2ccccc2O)N1 (stereo not drawn) | . | .
N#Cc1cc(Br)c(OC(=O)COc2ccc(Cl)cc2Cl)c(Br)c1 | . | /
